From PubChem
Most compounds without a hit are left out; they make up all but 4% or so of the library.
HSV augment = increases HSV replication in cells | HSV replication augmentation in cells, fold increase | maximum fold increase | 220,000 compounds, 0.005% hits | AID 1956; in the data active means maximum fold increase above about 1.5; inconclusive means no clear call, values can overlap the other calls; tested in PC3 cells
ROMK mod = modulates human ROMK potassium channel activity; 130,000 compounds, 2% hits; B-score at 10 µM; P48048; Tet-inducible ROMK, thallium flux fluorescence; actives lie on both sides;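 active means signal ratio slope over the read window, or its plate-corrected B-score, at least 3 SD from the plate mean, either direction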;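 further: B-score of the F/F0 ratio slope over 7 to 12 s after thallium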
Measles CPE = protection of cells from measles virus. Measles virus-infected cells, CPE protection, absorbance. protection (pct of control), % at 4 µM. 140,000 compounds, 1.5% hits; in the data active means protection mostly above about 24%, no sharp cut-off; inactive means mostly below about 26%
Arbovirus anti = blocks arbovirus infection; arbovirus infection cell-based antiviral screen; inhibition, % at 10 µM; 200,000 compounds, 0.37% hits; AID 1251; in the data active means inhibition above about 30%
Cl transport mod = modulates chloride dependent transport by human KCC2 | B-score of Tl+ flux slope (higher = more flux/activation; lower = inhibition) at 10 µM | KCC2 cells, thallium flux FluoZin-2 fluorescence | 190,000 compounds, 2.2% hits | AID 1456 | Q9H2X9;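 active means thallium flux slope and its plate-corrected score both differing from the plate sample mean at a set confidence after two filtering rounds, in either direction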;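 further: slope of fluorescence scaled to starting intensity during 10 to 20 s after thallium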
Target sequence (Q9H2X9 whole entry, looked up): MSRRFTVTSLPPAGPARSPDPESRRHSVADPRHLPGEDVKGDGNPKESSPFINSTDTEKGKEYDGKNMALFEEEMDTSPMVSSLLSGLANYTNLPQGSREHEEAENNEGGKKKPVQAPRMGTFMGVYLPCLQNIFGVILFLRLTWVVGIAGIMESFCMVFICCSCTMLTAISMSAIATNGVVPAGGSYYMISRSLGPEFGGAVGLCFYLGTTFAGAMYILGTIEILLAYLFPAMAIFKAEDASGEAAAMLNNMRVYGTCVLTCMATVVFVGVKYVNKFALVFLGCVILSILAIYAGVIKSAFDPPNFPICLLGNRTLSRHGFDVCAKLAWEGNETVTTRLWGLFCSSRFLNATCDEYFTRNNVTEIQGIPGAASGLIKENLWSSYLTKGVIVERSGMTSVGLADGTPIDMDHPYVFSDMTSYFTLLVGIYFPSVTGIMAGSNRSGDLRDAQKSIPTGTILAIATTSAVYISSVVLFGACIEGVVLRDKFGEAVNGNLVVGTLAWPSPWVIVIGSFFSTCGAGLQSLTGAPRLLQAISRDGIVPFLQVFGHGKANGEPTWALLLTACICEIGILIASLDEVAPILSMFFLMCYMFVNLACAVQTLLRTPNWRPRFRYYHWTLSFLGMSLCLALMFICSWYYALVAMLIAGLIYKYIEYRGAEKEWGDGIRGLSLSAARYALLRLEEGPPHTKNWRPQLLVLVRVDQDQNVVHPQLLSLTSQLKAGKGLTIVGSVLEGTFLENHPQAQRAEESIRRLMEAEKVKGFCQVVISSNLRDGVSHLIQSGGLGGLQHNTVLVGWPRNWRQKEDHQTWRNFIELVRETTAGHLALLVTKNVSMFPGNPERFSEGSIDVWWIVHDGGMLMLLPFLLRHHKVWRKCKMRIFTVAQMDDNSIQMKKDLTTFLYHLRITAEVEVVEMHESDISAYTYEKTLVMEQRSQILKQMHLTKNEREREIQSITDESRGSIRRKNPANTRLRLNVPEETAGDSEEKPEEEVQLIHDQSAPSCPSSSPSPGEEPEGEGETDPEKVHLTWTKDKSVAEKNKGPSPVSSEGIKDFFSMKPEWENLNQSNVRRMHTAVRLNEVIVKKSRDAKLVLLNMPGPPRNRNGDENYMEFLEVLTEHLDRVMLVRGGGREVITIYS
KCC2 sec1 = confirmation of human KCC2 transport modulators; shares compounds with Cl transport mod; HEK293-KCC2, thallium flux, FluoZin2 fluorescence; stronger effect = higher value; normalised thallium flux (F/F0 slope) at 10 µM; 3,700 compounds, 15% hits;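 active means thallium flux slope above the same plate's solvent-only control mean plus 3 SD; inconclusive means the two replicate wells disagree; inactive means no significant difference from solvent-only control wells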
KCC2 bumet counter = bumetanide-insensitive thallium flux in KCC2 cells with ouabain, counter-screen | shares compounds with Cl transport mod | normalized thallium flux at 10 µM | 3,700 compounds, 49% hits | AID 1714 | HEK293-KCC2 + bumetanide/ouabain, thallium flux FluoZin2; stronger effect = higher value;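 active means thallium entry rate above the same plate's blocked-transporter control wells by more than 3 SD; inconclusive means the two repeat wells disagree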;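 further: raw slope of fluorescence over initial fluorescence between 10 and 20 s after thallium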
KCC2 sec2 = confirmation of human KCC2 transport modulators; shares compounds with Cl transport mod; HEK293-KCC2, thallium flux FluoZin2 fluorescence; actives lie on both sides; F/F0 rise rate, 10–20 s post-thallium; normalized thallium flux at 10 µM; 3,700 compounds, 23% hits; AID 1715;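 active means thallium flux slope more than 3 SD above or below the plate's solvent-only control mean, mostly below; inconclusive means the two repeat wells disagreed; inactive means no significant shift from solvent-only controls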;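 further: raw slope with 0.1% DMSO as baseline and bumetanide as block control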
HEK293 Tl flux = acts in parental HEK cells, KCC2 counter-screen. shares compounds with Cl transport mod. HEK293 parental cells, thallium flux FluoZin2, ouabain; baseline-ratio fluorescence slope, 10–20 s after thallium. thallium flux rate (normalised fluorescence) at 10 µM. 3,700 compounds, 46% hits. AID 1716;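 active means thallium flux rate significantly above the same plate's solvent-only control wells, beyond their mean plus 3 SD; inconclusive means the two replicate wells gave conflicting results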
KCC2 retest ouab = KCC2 (human) modulation, ouabain retest | shares compounds with Cl transport mod | HEK293-KCC2, thallium flux FluoZin2 fluorescence; bidirectional: low = inhibitor, high = activator | raw Tl+ flux slope (below DMSO = inhibition, above = activation) at 10 µM | 3,700 compounds, 48% hits;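 active means thallium flux slope beyond 3 SD from same-plate DMSO control mean in most replicates, usually higher, sometimes lower; inconclusive means repeat tests gave conflicting results; inactive means no significant difference from controls in most replicates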;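 further: slope of initial-normalized fluorescence between seconds 10 and 20 after thallium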
HEK293 Tl flux2 = acts in parental HEK cells, second KCC2 counter-screen. 3,700 compounds, 33% hits. thallium flux slope at 10 µM. HEK293 parental, thallium flux FluoZin-2 fluorescence slope. AID 1718. shares compounds with Cl transport mod;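 active means thallium flux slope above the same plate's solvent-control mean plus 3 SD in both duplicate wells; inconclusive means duplicate wells that disagreed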;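 further: run without ouabain in cells lacking the KCC2 cotransporter; slope of fluorescence scaled to its starting value between 10 and 20 s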
The depositor's hits bear a star; i = inactive; ? = inconclusive; · = not tested or not shown; ! = not confirmed by another sample.

SMILES	HSV augment	ROMK mod	Measles CPE	Arbovirus anti	Cl transport mod	KCC2 sec1	KCC2 bumet counter	KCC2 sec2	HEK293 Tl flux	KCC2 retest ouab	HEK293 Tl flux2
CC(Cc1ccccc1)C(=O)Nc1ccccc1 (centres undefined)	?	-0.55	4	5	0.43	·	·	·	·	·	·
CCc1cc2cccc(C)c2nc1SCC(=O)N1CCN(C(=O)c2ccco2)CC1	i	·	11	-11	-3.2*	0.016	0.0043	0.021*	0.0047*	0.013*	0.0072*
Fc1ccccc1-n1c(-c2ccc3ccccc3n2)n[nH]c1=S	i	-0.033	·	0	4.5*	0.011	0.022*	?	?	?	0.012
Cc1noc(C)c1S(=O)(=O)N1CCC(C(=O)N2CCN(c3ccc(F)cc3)CC2)CC1	i	-0.12	3	-3	-4.9*	0.0056	?	0.026*	0.007	?	0.011
COc1ccc(NC(=S)NC(=O)c2ccc(Br)o2)cc1	i	·	·	1	100*	0.057*	0.14*	0.061*	0.12*	0.11*	0.053*
CCSCc1nnc(SCC(=O)Nc2nc(C)cs2)n1C	i	0.74	·	4	0.71	·	·	·	·	·	·
COc1ccc(CN(Cc2ccccn2)C(=O)CN2C(=O)COc3ccccc32)cc1	i	-2.1	23	-5	-2.8*	0.0069	0.0045	0.024*	0.0075	0.017*	0.01
COc1cc(CNC2CCCC2)cc(Cl)c1OCc1ccc(F)cc1	i	·	2	-41	·	·	·	·	·	·	·
CCCCNCc1cc(OCC)c(OCC)cc1Br	i	-0.31	·	-4	0.93	·	·	·	·	·	·
COC(=O)[C@@H]1C[C@@]2(O)[C@H](O)[C@H](O)[C@H](O)C[C@H]2N1Cc1ccc(C(F)(F)F)cc1	i	·	·	·	0.77	·	·	·	·	·	·
Cc1cc(NC(=O)c2cccc(S(=O)(=O)N3CC(c4ccccc4)CC3=O)c2)no1 (centres undefined)	i	·	19	-2	-5.4*	?	0.0039	0.022*	0.006*	0.013*	?
CCCn1nnc(NC(=S)NC(=O)c2ccc(-c3ccc(Br)cc3)o2)n1	i	·	·	·	19*	?	0.015*	0.028	0.015*	0.057*	0.011
O=c1[nH]c(SCc2cccc(Cl)c2)nc2[nH]ncc12	i	-1.2	·	-31	-1.6	·	·	·	·	·	·
CC(C)Oc1ccc2c(=O)c(-c3ccccc3)coc2c1	i	-0.53	2	-2	-3.6*!	0.0032*	0.0054	0.028	?	0.014*	0.0095
COc1ccc(SC[C@H](CC(C)C)N2CCN(CCc3ccccc3)CCC2=O)cc1	i	·	·	·	-4.6*	0.0061	0.0036	?	0.0058*	0.013*	0.0087
S=c1sc2c(Cl)ncnc2n1-c1ccccc1	i	0.023	·	-35	-4.3*	0.0058	0.0046	0.033	0.0073	0.019	0.01
Cc1ccc(C(C(=O)NC2CCCC2)N(Cc2ccco2)C(=O)CCC(=O)Nc2cc(C)on2)cc1 (centres undefined)	i	·	3	2	-0.042	·	·	·	·	·	·
CCc1cc2c(cc3c(=O)n(CC(=O)N4CCN(c5ccccn5)CC4)nc(CC)n32)s1	i	-0.27	15	-7	·	0.0077	0.0045	0.03	0.0073	0.016	0.0097
O=C(O)C1CCN(c2c([N+](=O)[O-])cc(C(F)(F)F)cc2[N+](=O)[O-])CC1	i	·	18	7	·	·	·	·	·	·	·
CCn1c(-c2ccccc2O)n[nH]c1=S	i	·	24	-5	-0.013	·	·	·	·	·	·
NC(=O)c1ccccc1NC(=S)NC(=O)CCc1ccccc1	i	2.6	0	-14	-0.62	·	·	·	·	·	·
CN(C)CCCn1c(SCC(=O)N2c3ccccc3Sc3ccccc32)nc2ccccc2c1=O	i	·	11	-31	1.2	·	·	·	·	·	·
CCOC(=O)C1CCN(C2CC(=O)N(c3cccc(Cl)c3)C2=O)CC1 (centres undefined)	i	·	29	1	3*	0.0084	0.0085*	0.032	0.0075	0.022	0.0098
COC(=O)C(NS(C)(=O)=O)(c1c(C)[nH]c2ccccc12)C(F)(F)F (centres undefined)	·	0.42	·	3	-4.4*	0.0069	?	0.027	0.0083	0.019	0.011
COC(=O)c1ccc(CNC(=O)COC(=O)C2CC3C=CC2C3)cc1 (centres undefined)	i	0.75	·	12	0.65	·	·	·	·	·	·
SMILES	HSV augment	ROMK mod	Measles CPE	Arbovirus anti	Cl transport mod	KCC2 sec1	KCC2 bumet counter	KCC2 sec2	HEK293 Tl flux	KCC2 retest ouab	HEK293 Tl flux2
COc1cccc(NC(=O)N2CCC(n3nnc4ccccc43)CC2)c1	i	0.15	·	-5	-3.4	·	·	·	·	·	·
CC(=O)c1cccc(NC(=O)Nc2ccc(C(=O)N3CCOCC3)cc2)c1	i	0.91	3	2	-3.1*	0.0089	0.0066	0.034	0.0077	0.021	0.011
COc1ccc(N(CC(=O)Nc2cccc(C)c2C)S(=O)(=O)c2c(C)n[nH]c2C)cc1	i	-1.2	10	-6	·	0.019	0.0051	0.024*	0.0075	0.015	0.01
Cc1cc(C)c(C(=O)N2CCCC(CNC(=O)C3(c4ccc(Cl)cc4)CC3)C2)c(=O)[nH]1 (centres undefined)	i	-0.37	·	-1	0.31	·	·	·	·	·	·
Cc1ccc(-n2[nH]c(C)c(/C=N/Nc3ccc([N+](=O)[O-])cc3[N+](=O)[O-])c2=O)cc1	i	·	6	10	-4.7*	0.0064	0.011*	0.03	0.0072	?	0.0095
Cc1cccc(C)c1-n1cccc1/C=C1\SC(=S)N(c2cccc(C(=O)O)c2)C1=O	i	-0.6	·	-10	-4.5*	0.0062	0.004	0.029	0.0054*	0.015*	0.0083*
CC(=O)Nc1ccc(S(=O)(=O)Nc2cccc(N(C)S(C)(=O)=O)c2)cc1	i	·	5	6	0.54	·	·	·	·	·	·
O=S(=O)(Nc1ccccc1N1CCCCC1)c1ccc(F)cc1F	i	-0.041	·	-3	19*	0.013*	0.038*	0.031	0.012*	0.028	0.012*
Cc1cc(=S)nc(-c2ccccn2)[nH]1	i	1.5	·	·	81*	0.037*	0.048*	0.038	0.041*	0.043*	0.016*
O=C(NC(=S)NC1CCCc2ccccc21)c1ccco1 (centres undefined)	i	1.3	·	7	63*	0.03*	0.17*	0.046*	0.097*	0.11*	0.035*
O=C(NC(=S)NCCC1=CCCCC1)c1ccco1	i	-0.15	·	4	79*	0.034*	0.16*	0.046*	?	0.11*	0.037*
COc1ccc(C(=O)Nc2nc3c(s2)Cc2cc(OC)ccc2-3)cc1	i	·	31	16	-0.39	·	·	·	·	·	·
CCCCOc1c(Br)cc(/C=N/O)cc1OCC	·	-0.86	24	-34	0.025	·	·	·	·	·	·
O=c1c2ccccc2c(C=NC2CCS(=O)(=O)C2)c(O)n1-c1ccccc1 (centres undefined)	i	-0.017	22	-4	-0.96	·	·	·	·	·	·
